Test results reported in PMC4336329 (PLoS ONE, 2015).
The campaign covered roughly 310,000 compounds. About 14,000 (4.5%) showed an effect of 50% or more. Effects have a minus sign here. This is one part of a sample in which strong results are shown more often than they occur.

Target: human ether-à-go-go-related gene (hERG) potassium channel (human, UniProt Q12809)
Assay: primary screen, population patch clamp on CHO cells stably expressing hERG; higher = less effect of the substance
Description: Briefly, Chinese hamster ovary (CHO) cells stably expressing the hERG channel were dislodged from tissue culture flasks and dispensed into PPC plates. […] During the recording, background leak currents were estimated by a 100 ms step to -80 mV from an initial holding potential of -70 mV and subtracted from the subsequent current measurement. The campaign was conducted in two phases using slight differences in recording protocol. In the first phase, the initial voltage pulse used a 100 ms step to -30 mV from a holding potential of -70 mV, a 2 s conditioning step to +25 mV, and a 2 s test step to -30 mV. During the second phase of the screen, the potential during the conditioning step was raised to +45 mV. In both phases of the campaign, a secondary voltage pulse was applied using the same parameters as the second phase initial pulse. The initial and secondary pulses were applied in the absence of compound, and upon application of 1 μM and 10 μM test concentrations. […]
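Also: peak tail current of the secondary pulse compared with the same well before compound.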

Chain of human ether-à-go-go-related gene (hERG) potassium channel (Q12809 whole entry, looked up): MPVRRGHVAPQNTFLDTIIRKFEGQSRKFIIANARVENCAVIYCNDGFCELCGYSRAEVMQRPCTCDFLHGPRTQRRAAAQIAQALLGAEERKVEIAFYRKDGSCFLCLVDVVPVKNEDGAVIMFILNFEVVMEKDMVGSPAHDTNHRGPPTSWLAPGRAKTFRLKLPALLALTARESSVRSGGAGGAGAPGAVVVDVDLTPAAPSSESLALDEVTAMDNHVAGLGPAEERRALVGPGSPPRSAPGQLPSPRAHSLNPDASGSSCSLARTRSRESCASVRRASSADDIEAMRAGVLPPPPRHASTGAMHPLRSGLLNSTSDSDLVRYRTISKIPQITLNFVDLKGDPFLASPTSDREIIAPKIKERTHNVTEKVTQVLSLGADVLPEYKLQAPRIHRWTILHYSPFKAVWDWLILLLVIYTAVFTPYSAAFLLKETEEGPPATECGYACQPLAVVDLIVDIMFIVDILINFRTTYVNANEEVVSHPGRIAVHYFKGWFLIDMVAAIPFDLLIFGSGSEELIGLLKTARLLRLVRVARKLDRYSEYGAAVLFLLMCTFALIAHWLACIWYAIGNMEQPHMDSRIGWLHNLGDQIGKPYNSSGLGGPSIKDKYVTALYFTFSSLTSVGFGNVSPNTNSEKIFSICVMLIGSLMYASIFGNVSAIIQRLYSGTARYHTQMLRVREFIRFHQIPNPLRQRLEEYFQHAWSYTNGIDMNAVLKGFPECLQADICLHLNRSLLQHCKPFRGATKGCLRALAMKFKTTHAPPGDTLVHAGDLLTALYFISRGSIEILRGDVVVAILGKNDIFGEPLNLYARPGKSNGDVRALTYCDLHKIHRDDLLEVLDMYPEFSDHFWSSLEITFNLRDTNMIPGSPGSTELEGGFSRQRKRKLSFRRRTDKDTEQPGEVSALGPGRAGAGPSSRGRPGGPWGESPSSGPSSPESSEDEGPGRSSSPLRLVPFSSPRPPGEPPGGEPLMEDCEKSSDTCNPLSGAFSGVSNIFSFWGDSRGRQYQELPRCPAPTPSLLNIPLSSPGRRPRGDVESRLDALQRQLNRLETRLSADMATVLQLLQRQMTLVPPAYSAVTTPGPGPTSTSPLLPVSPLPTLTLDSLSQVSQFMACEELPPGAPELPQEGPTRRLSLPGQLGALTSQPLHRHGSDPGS

Structure (SMILES) | hERG current change (%, negative = inhibition) at 10uM [%]
COc1ccccc1C(c1nnnn1C(C)(C)C)N1CCCCCC1 (stereo not drawn) | -20.9
O=C(COc1ccc(S(=O)(=O)N2CCOCC2)cc1)N1CCN(Cc2ccc3c(c2)OCO3)CC1 | -10
CSc1ncc(CN2CCN(C(C)C)C(CCO)C2)cn1 (stereo not drawn) | -2.82
CC(=O)c1ccc(NC(=O)C2=CC(c3ccco3)=NS(=O)(=O)N2C)cc1 | -7.75
CCCC(=O)N1CCCC(C(=O)c2cccc(OC(C)C)c2)C1 (stereo not drawn) | 3.64
Cn1[nH]c(-c2ccccc2)c(/C=N/O)c1=O | -15.1
COc1ccc(Br)c(C(=O)N2CCN(S(=O)(=O)c3cccs3)CC2)c1 | -9.75
Cc1cc(-n2c(C)cc(C(=O)COc3ccccc3[N+](=O)[O-])c2C)no1 | -4.91
COc1ccc(OCc2n[nH]c(=S)n2-c2ccc(C)cc2)cc1 | 0.659
CC1CCc2c(sc(NC(=O)c3ccccc3C(=O)O)c2C#N)C1 (stereo not drawn) | -0.906
CC(C)CCN1CCN(Cc2cccc3nonc23)CC1CCO (stereo not drawn) | -16.7
O=C(COc1ccc(Cl)cc1Cl)NCc1ccco1 | 0.837
C=CCNc1nc(NCc2ccccc2)c(C#N)c2c1CN(C)CC2 | -68.1
CCC(=O)N1N=C(c2ccc(C)o2)CC1c1ccc(Br)cc1 (stereo not drawn) | -23.4
CCOC(=O)C1CCN(C(=O)COc2ccc(Br)cc2Br)CC1 | -51.8
Cc1cc(C)cc(NC(=O)N2CCC(NC(=O)c3ccc(F)cc3)CC2)c1 | -35.5
CCCNC(=O)C1(CC2CC(c3ccccc3)=NO2)CCN(C(=O)c2ccccc2)CC1 (stereo not drawn) | -68.9
O=C(c1cc2nc(-c3ccccc3)cc(-c3ccccc3)n2n1)N1CCC2(CC1)OCCO2 | -49.4
CCCn1c(N)c(Sc2ccc(C)cc2)c(=O)n(CCC)c1=O | -14.3
COc1ccc(NC(=O)Cn2nnc(C(=O)NCc3cccs3)c2N)cc1 | 13.9
CCC(C(=O)NC1CCCCCC1)n1nc(C)c2c(C)n(-c3ccccc3)nc2c1=O (stereo not drawn) | -23.4

Structure (SMILES) | hERG current change (%, negative = inhibition) at 10uM [%]
O=C(Nc1ccc(F)cc1F)C1CCN(C(=O)c2ccc(Br)cc2)CC1 | -30.2
CC1=NN(c2cccc(F)c2)C(=O)/C1=C/c1ccc(N(C)C)cc1 | 6.38
N#C/C(=C/c1ccc(-c2cc([N+](=O)[O-])ccc2Cl)o1)C(N)=O | 1.62
Cc1cccc(-n2cnc3cc([N+](=O)[O-])ccc32)c1 | -51.9
O=C(c1ccc(Cl)c(S(=O)(=O)N2CCCCCC2)c1)N1CCN(c2ccc(O)cc2)CC1 | -50.4
CN(C)S(=O)(=O)NCC1CCCN(Cc2ccc(-c3ccccc3)cc2)C1 (stereo not drawn) | -50.8
Cc1ccccc1N1CCN(C2CCCN(C(=O)c3ccc(Cl)s3)C2)CC1 (stereo not drawn) | -46.8
O=C(CN1C(=O)NC2(CCCc3ccccc32)C1=O)c1ccc(Br)cc1 (stereo not drawn) | -20.4
CCn1c2nc(SCCN3CCOCC3)nnc2c2cc(C)cc(C)c21 | -95.3
O=C(CNc1cccc(S(=O)(=O)N2CCCCC2)c1)Nc1cccc(F)c1 | -9.9
CC(NCCO)C(=O)C12CC3CC(CC(C3)C1)C2.Cl (stereo not drawn) | 13.1
Cc1nc2ccccc2c(=O)n1/N=C/c1ccc([N+](=O)[O-])o1 | -53.3
O=C(CSc1nnc(-c2cccnc2)n1Cc1ccco1)Nc1nc(-c2ccc(F)cc2)cs1 | -70.6
CCN(CC)C(=O)C1CCN(Cc2ccc(OCc3ccccc3)c(OC)c2)CC1.O=C(O)C(=O)O | -32
CCC1CCCCN1CCCNC(=O)CC1Oc2ccc(C)cc2NC1=O (stereo not drawn) | -7.95
O=C(c1ccco1)N1CCN(c2ccc(F)cc2)CC1 | -0.235
COc1ccc(C(=O)N2CCN(c3ccccc3OC)CC2)cc1 | 21
CCOC(=O)N/N=C/C(Cl)=C/c1ccccc1 | 0.407
O=C(NCC1CCCO1)c1ccc(NC(=O)c2cccc(Br)c2)cc1 (stereo not drawn) | 16.4
COC(=O)C1=C(CN2CCN(C)CC2)NC(=O)NC1c1cc(C)ccc1C (stereo not drawn) | -41
O=C(NC1CCCC1)C(c1ccc(F)cc1)N(C(=O)c1csnn1)C1CCCC1 (stereo not drawn) | 9.14

Structure (SMILES) | hERG current change (%, negative = inhibition) at 10uM [%]
Cc1ccc(CN=c2c([N+](=O)[O-])nn(-c3cccc(C)c3)n2O)cc1 | -32.7
CCn1cc(C(=O)N2CCN(c3ccccn3)CC2)c(=O)c2cc(S(=O)(=O)N3CCC(C)CC3)ccc21 | -55.9
O=C(CSc1cn[nH]n1)Nc1ccccc1C(F)(F)F | 8.13
COCc1cc(CN2CCCC(C(=O)Nc3ccc(-c4ccco4)cc3)C2)ccc1OC (stereo not drawn) | -7.12
Cc1ccc(C(=O)Cn2ncsc2=N)cc1 | -12.5
O=C(c1cccc(-n2cccc2)c1)N1CCN(S(=O)(=O)c2ccc(F)cc2)CC1 | -34.7
COc1ccc(Cn2nnnc2C(c2ccc3ncccc3c2)N2CCN(C3CCCCC3)CC2)cc1 (stereo not drawn) | -82.8
COc1cc(C(=O)N2CCN(CC(O)COc3ccccc3)CC2)cc(OC)c1OC (stereo not drawn) | 4.32
CCOC(=O)Cc1csc(NC(=O)/C=C/c2ccc(Cl)cc2)n1 | -9.29
O=S(=O)(NCCc1ccncc1)c1ccc(F)cc1 | 12
COC(C(=O)N/N=C(\C)c1ccc(C(C)(C)C)cc1)c1ccccc1 (stereo not drawn) | 13.1
Cc1cc(-c2cc(-c3ccc(Cl)cc3)nc(N)c2C#N)co1 | -1.55
CCNC(=O)CN(c1ccc(C)cc1)S(=O)(=O)c1ccccc1 | 7.75
CCOc1ccccc1C(=O)Nc1cc(OC)ccc1OC | -3.8
C#CCOCOCC#CCN(CC)CC | 3.26
COc1ccc(CSCCc2n[nH]c(=S)n2-c2ccccc2)cc1 | 20.1
CCN(CCCNC(=O)C1CCN(C(=O)c2cc3sccc3n2C)CC1)Cc1ccccc1 | -38.4
O=C(CSc1nc2ncc(Cl)cc2[nH]1)Nc1cccc(F)c1 | 12.8
N=C(N)c1c(O)n(C2CCCCC2)c(=O)n(C2CCCCC2)c1=O | 18.5
CCCCNc1nc2c(c(=O)[nH]c(=O)n2C)n1CCOc1ccccc1 | 3.6
COc1ccc(-c2nnc(SCC(=O)c3cc(C)n(Cc4cccs4)c3C)o2)cc1 | 5.36

Structure (SMILES) | hERG current change (%, negative = inhibition) at 10uM [%]
O=C(Nc1ccnn1C1CCN(C2CCC2)CC1)c1ccccc1Cl | -63.6
Cc1cccc(NC(=S)N(CCN2CCOCC2)Cc2ccccc2F)c1 | -25
CCCN1C2CCCC1CC(NC(=O)c1cccc(OC)c1)C2 (stereo not drawn) | -16.4
O=C(Nc1ccc2oc(-c3ccccc3Cl)nc2c1)c1cncc(Br)c1 | -8.01
C/C(CC(=O)NCc1ccco1)=N\NC(=O)COc1ccc(Cl)cc1Cl | -65.6
O=C(Nc1c2c(nn1-c1ccccc1)CS(=O)C2)c1ccc(S(=O)(=O)N2CCOCC2)cc1 (stereo not drawn) | 17.4
CO[C@@]1(NC(=O)CSCC#N)C(=O)N2C(C(=O)[O-])=C(CSc3nnnn3C)CS[C@@H]21.[Na+] | 4.09
Cc1cc(C)c(OCCN2CC(C)OC(C)C2)c(Br)c1.O=C(O)C(=O)O (stereo not drawn) | -17.5
NC(=O)C1(N2CCCCC2)CCN(C(=O)CSc2nc3ccccc3o2)CC1 | -4.85
O=C(CSc1nnc(-c2ccccc2)n1-c1ccc(Cl)cc1)N/N=C/c1ccco1 | -55
O=C(Nc1ccc(N2CCN(C(=O)c3ccco3)CC2)c(Cl)c1)c1cc2ccccc2o1 | -67.9
CC(=O)NC(Cc1cc(C)ccc1C)C(=O)N1CCN(C(=O)c2ccc([N+](=O)[O-])cc2)CC1 (stereo not drawn) | -30.2
CCN(CC(=O)NCc1ccc(Cl)cc1)C(=O)CCc1ccccc1O | -54.1
CC(=O)CCn1cnc([N+](=O)[O-])n1 | 23
CCN(CC(=O)NCc1ccc(Cl)cc1)C(=O)CSCC(=O)Nc1ccc(C)cc1 | -77.9
CC(=O)C1=C(O)C(=O)N(c2cccc(Br)c2)C1c1ccccc1Cl (stereo not drawn) | -4.7
Cc1cccc(CCNC(=O)C2CCCN(c3cnccn3)C2)c1 (stereo not drawn) | -11.5
O=C(c1ccc(F)cc1)C1CCN(C(=S)Nc2ccccc2Cl)CC1 | 0.35
O=C(NC1CCN(C(=S)Nc2ccccc2Cl)CC1)C1CCCCC1 | 14
O=C(NCCc1csc(-c2cccc(F)c2)n1)c1ccco1 | -4.61
CNC(=O)n1cc(C)c(-c2cccs2)n1 | 5.15
